Laboratory results taken from PubChem BioAssay (NCATS).
Records with an inconclusive call do not appear. The list shows a part of the results. Calls of active or inactive are those of the source. Unless noted, the call rests on the fitted dose curve; in most records, active means well fitted curve in the direction sought with a large enough effect; inconclusive means small, poorly fitted or top-dose-only effect, or another doubt; inactive means no such curve, though single readings can be large; an effect the other way counts as inactive or inconclusive.

What was measured:
[1] = target: Cytochrome P450 3A4 (Homo sapiens) (UniProt P08684); test: qHTS Assay for Inhibitors and Substrates of Cytochrome P450 3A4 (AID 884); further: nearly all actives have a fitted effect of over 50% in size; further: potency means the concentration at half of the fitted maximal effect; on activity change, negative = inhibition: on the % scale 0 is the no-effect control and ±100 the full control effect
How it was run: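 20 nM human CYP3A4 with 25 uM Luciferin-PPXE (at KM) in 200 mM KPO4, preincubated 10 min with compound; NADPH regeneration started a 60 min RT reaction. Luciferin detected by luminescence, normalized to 57 uM ketoconazole as full inhibition.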

[2] = Confirmation and Secondary Assay for Modulators of Hemoglobin Beta Chain Splicing at IVS2 654 locus (AID 910);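 further: HeLa cells stably carrying EGFP split by mutant beta-globin IVS2-654 intron; per-well total GFP intensity by laser scanning cytometry after 2-day treatment; % of control where 0% means no effect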
How it was run: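 Readout: per-well total peak green fluorescence (488 nm ex, 500–520 nm em) from objects 5–250 µm, reflecting correct splicing of an EGFP-654 reporter. Compounds were applied for 2 days at 37 °C to overnight-plated HeLa EGFP-654 cells; controls were DMSO and 500 nM IVS2-654 PNA.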

[3] = Confirmation and Secondary Assay for Modulators of Hemoglobin Beta Chain Splicing at IVS2 705 locus (AID 930);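 further: HeLa cells stably expressing the EGFP-705 splicing reporter; GFP fluorescence per well restored by corrected splicing of the IVS2-705 intron in EGFP; % of control where 0% means no effect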
How it was run: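 Assay measures total GFP intensity per well in HeLa EGFP-705 cells after 2 days with compound; mis-splicing normally truncates EGFP, so fluorescence indicates corrected splicing.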

[4] = qHTS Assay for Lipid Storage Modulators (AID 1519; calls by dose curve; further: potency means the concentration at half of the fitted maximal effect; on activity change, negative = inhibition: on the % scale 0 is the no-effect control and ±100 the full control effect); settings: Drosophila S3 cells, BODIPY lipid droplet/cell ratio, laser cytometry, cells loaded with oleic acid; for activity change, negative = inhibition: at 57.5 µM (top of the series)
How it was run: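 Cells seeded at 5,000 per well were treated with compounds over a concentration series and loaded with oleic acid (400 uM, as added). Lipid droplet fluorescence (488 nm excitation, 500-530 nm channel) was read by laser-scanning cytometry and normalized to 20 uM Triacsin C.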

[5] = target: Cytochrome P450 3A4 (Homo sapiens) (UniProt P08684); test: qHTS Assay for Activators of Cytochrome P450 3A4 (AID 885); further: nearly all actives have a fitted effect of over 65% in size
How it was run: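 Quantitative HTS format: compounds preincubated with 20nM human CYP3A4 and Luciferin-PPXE substrate at KM, reaction started by NADPH regeneration, stopped after 60 min, luciferase luminescence read 20 min later.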

[6] = target: ATPase family AAA domain-containing protein 5 (Homo sapiens) (UniProt Q96QE3); test: HTS assay for small molecules that inhibit ELG1-dependent DNA repair in human embryonic kidney (HEK293T) cells expressing luciferase-tagged ELG1: Hit Confirmation (AID 624248); settings: HEK293T ELG1-luciferase levels, luminescence; cells co-treated with 5-fluorouridine; further: potency means the concentration at half of the fitted maximal effect; nearly all actives have a fitted effect of over 55% in size
How it was run: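 Suppression of ELG1-luciferase signal was read by ONE-Glo luminescence in HEK293T reporter cells after 16 h at 37 C co-treatment with compound and 5-fluorouridine as DNA-damaging agent.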

[7] = target: ATPase family AAA domain-containing protein 5 (Homo sapiens) (UniProt Q96QE3); test: qHTS screen for small molecules that inhibit ELG1-dependent DNA repair in human embryonic kidney (HEK293T) cells expressing luciferase-tagged ELG1: Hit Confirmation using MMS Stimulated ELG1 (AID 624249); settings: HEK293T luciferase-tagged ELG1 level; further: potency means the concentration at half of the fitted maximal effect; nearly all actives have a fitted effect of over 60% in size
How it was run: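 Under DNA damage from MMS (final 10 µM), compounds act on ELG1-luc HEK293T cells over 16 h. Decreased luciferase, detected with Amplight, indicates inhibition of the ELG1 response.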

[8] = qHTS screen for small molecules that inhibit ELG1-dependent DNA repair: Hit Confirmation with 5FU Viability (AID 624250); settings: cell viability with 5-FU;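 further: potency means the concentration at half of the fitted maximal effect; viability measured 16 h after compound addition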
How it was run: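 Cell line was HEK293T bearing an ELG1-luciferase reporter. Compound and 5-fluorouridine (10 µM final) were introduced about 5 h post-plating, with cell viability then determined by CellTiter-Glo luminescence at 16 h.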

[9] = qHTS screen for small molecules that inhibit ELG1-dependent DNA repair: Hit Confirmation with MMS Viability (AID 624251); settings: Cell viability with MMS; further: potency means the concentration at half of the fitted maximal effect; nearly all actives have a fitted effect of over 60% in size
How it was run: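 Luminescent ATP read-out (CellTiter-Glo) gives viability of ELG1-luc HEK293T cells exposed to compounds together with 10 µM methyl methanesulfonate for 16 h.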

[10] = target: Luciferin 4-monooxygenase (Photinus pyralis) (UniProt P08659); test: qHTS screen for small molecules that inhibit ELG1-dependent DNA repair: Hit Confirmation in Biochemical Luciferin Assay (AID 624253); further: on the % scale 0 is the no-effect control and ±100 the full control effect
How it was run: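 Cell-free firefly luciferase counterassay: compounds were added to substrate reagent, then luciferase enzyme was added. Luminescence read on a CCD-based imager.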

[11] = measured here: cell count channel max response
[12] = measured here: lipid channel max response

Chain of Cytochrome P450 3A4 (Homo sapiens) (P08684 whole entry, looked up): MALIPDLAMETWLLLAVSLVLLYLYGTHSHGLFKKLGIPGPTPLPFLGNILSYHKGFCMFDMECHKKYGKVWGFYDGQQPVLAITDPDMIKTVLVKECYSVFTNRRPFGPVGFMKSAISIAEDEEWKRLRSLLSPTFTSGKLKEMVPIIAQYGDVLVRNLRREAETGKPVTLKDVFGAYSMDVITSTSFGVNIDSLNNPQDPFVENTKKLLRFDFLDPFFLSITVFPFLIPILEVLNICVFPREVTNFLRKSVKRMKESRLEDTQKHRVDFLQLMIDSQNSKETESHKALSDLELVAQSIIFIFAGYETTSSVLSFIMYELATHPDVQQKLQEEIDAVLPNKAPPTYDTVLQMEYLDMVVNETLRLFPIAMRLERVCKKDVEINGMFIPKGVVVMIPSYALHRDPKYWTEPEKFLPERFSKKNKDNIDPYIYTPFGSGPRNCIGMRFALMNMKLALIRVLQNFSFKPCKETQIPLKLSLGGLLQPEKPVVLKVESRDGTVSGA
Chain of ATPase family AAA domain-containing protein 5 (Homo sapiens) (Q96QE3 whole entry, looked up, the tested form may be a part): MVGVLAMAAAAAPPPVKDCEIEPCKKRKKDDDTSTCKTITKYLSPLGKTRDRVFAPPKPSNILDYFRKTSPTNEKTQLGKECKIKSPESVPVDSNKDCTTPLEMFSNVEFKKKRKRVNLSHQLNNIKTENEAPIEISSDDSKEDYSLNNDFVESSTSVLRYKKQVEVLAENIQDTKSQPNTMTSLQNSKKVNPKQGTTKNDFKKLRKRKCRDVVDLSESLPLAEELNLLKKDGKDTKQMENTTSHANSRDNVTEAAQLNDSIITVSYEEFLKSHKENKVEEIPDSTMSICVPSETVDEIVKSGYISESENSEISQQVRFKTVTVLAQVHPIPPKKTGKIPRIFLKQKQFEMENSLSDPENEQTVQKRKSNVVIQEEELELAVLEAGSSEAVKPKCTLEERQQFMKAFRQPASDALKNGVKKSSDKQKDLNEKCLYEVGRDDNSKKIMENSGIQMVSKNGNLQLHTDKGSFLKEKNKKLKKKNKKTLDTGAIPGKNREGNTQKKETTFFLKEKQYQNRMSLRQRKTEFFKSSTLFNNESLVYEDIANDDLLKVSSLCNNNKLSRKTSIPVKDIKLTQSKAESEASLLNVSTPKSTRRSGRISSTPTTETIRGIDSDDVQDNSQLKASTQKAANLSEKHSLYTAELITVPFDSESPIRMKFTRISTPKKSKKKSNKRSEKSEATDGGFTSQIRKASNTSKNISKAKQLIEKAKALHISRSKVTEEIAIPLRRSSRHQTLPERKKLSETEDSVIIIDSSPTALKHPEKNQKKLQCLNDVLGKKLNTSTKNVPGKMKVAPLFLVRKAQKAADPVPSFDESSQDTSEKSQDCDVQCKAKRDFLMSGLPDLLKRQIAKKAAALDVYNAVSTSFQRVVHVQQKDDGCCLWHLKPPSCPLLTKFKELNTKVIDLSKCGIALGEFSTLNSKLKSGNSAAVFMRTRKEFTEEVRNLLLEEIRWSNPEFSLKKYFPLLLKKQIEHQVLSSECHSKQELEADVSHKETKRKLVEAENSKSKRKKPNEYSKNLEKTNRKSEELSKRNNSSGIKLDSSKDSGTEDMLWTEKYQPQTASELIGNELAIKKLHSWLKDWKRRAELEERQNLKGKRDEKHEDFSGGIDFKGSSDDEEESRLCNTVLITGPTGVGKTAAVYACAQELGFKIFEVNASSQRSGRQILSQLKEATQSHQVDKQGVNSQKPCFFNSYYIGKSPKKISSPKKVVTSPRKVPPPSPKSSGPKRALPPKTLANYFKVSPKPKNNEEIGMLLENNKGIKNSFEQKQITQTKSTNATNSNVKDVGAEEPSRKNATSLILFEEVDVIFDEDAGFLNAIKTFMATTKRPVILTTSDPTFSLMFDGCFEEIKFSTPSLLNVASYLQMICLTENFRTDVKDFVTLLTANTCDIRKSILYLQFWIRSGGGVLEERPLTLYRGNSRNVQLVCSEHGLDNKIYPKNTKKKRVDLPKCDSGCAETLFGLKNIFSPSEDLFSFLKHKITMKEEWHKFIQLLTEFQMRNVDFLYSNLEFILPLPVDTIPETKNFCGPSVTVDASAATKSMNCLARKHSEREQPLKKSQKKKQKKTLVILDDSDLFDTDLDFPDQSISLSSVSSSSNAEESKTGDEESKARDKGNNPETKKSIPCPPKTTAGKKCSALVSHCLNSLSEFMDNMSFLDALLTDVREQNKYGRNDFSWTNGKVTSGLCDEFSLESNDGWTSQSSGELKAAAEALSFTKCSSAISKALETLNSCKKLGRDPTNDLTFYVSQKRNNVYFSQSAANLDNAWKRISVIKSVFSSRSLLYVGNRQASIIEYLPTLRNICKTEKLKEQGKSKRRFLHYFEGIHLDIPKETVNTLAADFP

SMILES	Potency [1]	Potency [2]	Potency [3]	activity change, negative = inhibition [4]	max response [4, 11]	max response [4, 12]	Potency [5]	Potency [4]	Potency [6]	Potency [7]	Potency [8]	Potency [9]	outcome [10]
CCCCCCC(C)OC(=O)COc1ccc(Cl)cc1Cl (stereo not drawn)	inactive	inactive	inactive	1.06% (inactive)	1.5%	2.82%							
N#CC(O[C@@H]1OC(COC2OC(CO)C(O)C(O)[C@@H]2O)C(O)C(O)C1O)c1ccccc1 (stereo partly drawn)	inactive	inactive	inactive	2.68% (inactive)	-0.407%	5.27%							
CC1(C)C(=O)C=C[C@@]2(C)C1=C(O)C(=O)[C@@]1(C)C2CC[C@@]2(C)C(c3ccoc3)C[C@H]3O[C@@]321 (stereo partly drawn)	501 nM (active)	inactive	inactive	0.256% (inactive)	0.732%	3.61%	inactive						
C=C(C)C1CNC(C(=O)O)C1CC(=O)O (stereo not drawn)		inactive	inactive	6.75% (inactive)	5.93%	13%							
CC(=O)OC1CC(OC(C)=O)[C@]2(C)C(CC(OC(C)=O)[C@]3(C)C2CC[C@@]2(C)C(c4ccoc4)C[C@H]4O[C@]432)C1(C)C (stereo partly drawn)		inactive	inactive	6.91% (inactive)	9.38%	19.4%							
c1cc2c(cc1C1OC[C@@H]3C(c4ccc5c(c4)OCO5)OCC13)OCO2 (stereo partly drawn)	79.4 nM (active)	inactive	inactive	7.47% (inactive)	12.5%	26%	inactive						
CC(=O)OC1C[C@@]2(C)C(c3ccoc3)C[C@H]3O[C@@]32[C@@]2(C)C(=O)C(O)=C3C(C)(C)C(=O)C=C[C@]3(C)C12 (stereo partly drawn)	398 nM (active)	inactive	inactive		-2.69%	-67.6%	inactive	15800 nM (active)					
CNC1[C@@H](O)C(OC2C(N)C[C@H](N)[C@@H](O[C@@H]3OC(C(C)O)C(O)C(O)C3N)C2O)OC[C@]1(C)O (stereo partly drawn)	20000 nM (active)	inactive	inactive	8.52% (inactive)	15%	24.5%	inactive						
C=C1C2CC[C@@]3(C)C(c4ccoc4)OC(=O)C[C@@]13OC1CC(=O)C(C)(C)C(C(OC(C)=O)C(=O)OC)[C@@]12C (stereo partly drawn)	1000 nM (active)	inactive	inactive	1.36% (inactive)	4.29%	7.56%	inactive						
COC1CC(OC2CC[C@@]3(C=O)C4CC[C@]5(C)C(C6=CC(=O)OC6)CC[C@@]5(O)C4CC[C@]3(O)C2)OC(C)C1O (stereo partly drawn)	inactive	inactive	inactive	0.995% (inactive)	18.6%	20.5%			706 nM (active)	315 nM (active)	706 nM (active)	397 nM (active)	inactive
